Laboratory results as given in PubChem BioAssay AID1159580 (chemical genetic matrix, 2015).
Where “and” joins values, the source holds several entries; their conditions need not be identical. Equal entries are not always repeated. The campaign covered roughly 5,500 compounds. About 2,000 (36%) were called active. Not shown: some 18% with an inconclusive outcome. No stated cut-off is given here; in the data, active means normalized growth mostly below about 0.91 (no sharp cut-off); inconclusive means no clear call, values can overlap the other calls; inactive means mostly above about 0.92. This is one part of the list.

Experiment: chemical genetic growth profiling, strain panel (AID 1159580);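 further: tested at 20 µM; growth read once vehicle control cultures reached saturation at 30 °C; 1 = growth at the plate median or of vehicle wells; lower values mean less growth of the strain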
Conditions: S. cerevisiae deletion strains, growth OD

Measured: normalized growth

Cc1c(C)c2c(c(C)c1O)CCC(C)(CCCC(C)CCCC(C)CCCC(C)C)O2 (stereo not drawn)
inactive: locus YAL021C, strain ccr4, active compounds read low 1 | locus YAL026C, strain drs2, active compounds read low 0.972 | locus YAL030W, strain snc1, active compounds read low 0.983 | locus YBL061C, strain skt5, active compounds read low 0.989 | locus YBR009C, strain hhf1, active compounds read low 0.965 | locus YBR021W, strain FUR4, active compounds read low 1.03 | locus YBR023C, strain chs3, active compounds read low 0.988 | locus YBR171W, strain sec66, active compounds read low 0.986 | locus YBR229C, strain ROT2, active compounds read low 1 | locus YBR231C, strain swc5, active compounds read low 0.935 | locus YBR279W, strain paf1, active compounds read low 0.99 | locus YCL011C, strain gbp2, active compounds read low 0.972 | locus YCL016C, strain dcc1, active compounds read low 0.982 | locus YCL029C, strain bik1, active compounds read low 1 | locus YCL061C, strain MRC1, active compounds read low 0.987 | locus YCL069W, strain vba3, active compounds read low 0.988 | locus YCR088W, strain abp1, active compounds read low 0.985 | locus YDL005C, strain med2, active compounds read low 0.983 | locus YDL035C, strain GPR1, active compounds read low 1.02 | locus YDL040C, strain nat1, active compounds read low 0.99 | locus YDL074C, strain BRE1, active compounds read low 1.02 | locus YDL101C, strain DUN1, active compounds read low 1.01 | locus YDL134C, strain PPH21, active compounds read low 1.01 | locus YDL185W, strain tfp1, active compounds read low 1 | locus YDL192W, strain arf1, active compounds read low 1.02 | locus YDR001C, strain nth1, active compounds read low 0.981 | locus YDR069C, strain doa4, active compounds read low 0.968 | locus YDR101C, strain arx1, active compounds read low 1.01 | locus YDR137W, strain rgp1, active compounds read low 0.966 | locus YDR150W, strain NUM1, active compounds read low 1.01 | locus YDR159W, strain sac3, active compounds read low 0.956 | locus YDR162C, strain NBP2, active compounds read low 0.993 | locus YDR195W, strain ref2 0.949 | locus YDR297W, strain sur2, active compounds read low 0.978 | locus YDR318W, strain mcm21, active compounds read low 1 | locus YDR334W, strain swr1, active compounds read low 0.985 | locus YDR335W, strain msn5, active compounds read low 0.988 | locus YDR388W, active compounds read low 0.976 | locus YDR392W, strain spt3, active compounds read low 0.929 | locus YDR502C, strain sam2, active compounds read low 0.987 | locus YEL003W, strain gim4, active compounds read low 0.979 | locus YEL037C, strain rad23, active compounds read low 0.987 | locus YEL061C, strain CIN8 (second series), active compounds read low 0.983 | locus YEL061C, strain CIN8, active compounds read low 1.01 | locus YER015W, strain faa2, active compounds read low 0.986 | locus YER016W, strain bim1, active compounds read low 0.975 | locus YER110C, active compounds read low 1 | locus YER111C, strain swi4, active compounds read low 0.985 | locus YER155C, strain BEM2 (second series), active compounds read low 0.97 | locus YER155C, strain BEM2, active compounds read low 1 | locus YER167W, strain BCK2, active compounds read low 1.01 | locus YFR010W, strain ubp6, active compounds read low 0.988 | locus YGL078C, strain dbp3, active compounds read low 0.999 | locus YGL086W, strain mad1, active compounds read low 1.02 | locus YGL167C, strain pmr1, active compounds read low 0.968 | locus YGL173C, strain kem1, active compounds read low 0.985 | locus YGL227W, strain vid30, active compounds read low 0.977 | locus YGL240W, strain doc1, active compounds read low 0.981 | locus YGL248W, strain PDE1, active compounds read low 1.01 | locus YGL253W, strain hxk2, active compounds read low 0.995 | locus YGR078C, strain PAC10, active compounds read low 1 | locus YGR135W, strain pre9, active compounds read low 1.02 | locus YGR229C, strain SMI1, active compounds read low 1.02 | locus YGR252W, strain gcn5, active compounds read low 0.95 | locus YHR013C, strain ard1, active compounds read low 0.928 | locus YHR027C, strain rpn1, active compounds read low 0.993 | locus YHR030C, strain SLT2, active compounds read low 1.01 and 0.996 | locus YHR079C, strain IRE1 (second series), active compounds read low 1 | locus YHR079C, strain IRE1, active compounds read low 1.02 | locus YHR094C, strain hxt1, active compounds read low 1 | locus YHR129C, strain ARP1, active compounds read low 1.01 | locus YHR142W, strain chs7, active compounds read low 0.994 | locus YHR200W, strain rpn10, active compounds read low 0.995 | locus YIL066C, strain RNR3, active compounds read low 1.01 | locus YIL073C, strain SPO22, active compounds read low 1.05 | locus YIL125W, strain kgd1, active compounds read low 1.03 | locus YIR030C, strain dcg1, active compounds read low 0.997 | locus YJL092W, strain hpr5, active compounds read low 0.975 | locus YJL095W, strain BCK1 (second series), active compounds read low 0.989 | locus YJL095W, strain BCK1, active compounds read low 0.998 and 1 | locus YJL115W, strain asf1, active compounds read low 0.985 | locus YJL129C, strain trk1, active compounds read low 1.02 | locus YJL134W, strain LCB3, active compounds read low 1 | locus YJL154C, strain vps35, active compounds read low 0.987 | locus YJL164C, strain tpk1, active compounds read low 1.01 | locus YJL166W, strain qcr8, active compounds read low 0.993 | locus YJL168C, strain set2, active compounds read low 1 | locus YJL187C, strain SWE1 (second series), active compounds read low 0.997 | locus YJL187C, strain SWE1, active compounds read low 0.982 | locus YJR043C, strain POL32, active compounds read low 1 | locus YJR066W, strain TOR1, active compounds read low 0.972 | locus YKL009W, strain mrt4, active compounds read low 0.969 | locus YKL068W, active compounds read low 0.993 | locus YKL085W, strain MDH1 (second series), active compounds read low 0.99 | locus YKL085W, strain MDH1, active compounds read low 0.99 | locus YKL160W, strain elf1, active compounds read low 1.01 | locus YKL190W, strain CNB1, active compounds read low 1 | locus YKR001C, strain vps1, active compounds read low 0.996 | locus YKR026C, strain gcn3, active compounds read low 0.986 | locus YKR091W, strain srl3, active compounds read low 0.982 | locus YLL001W, strain dnm1, active compounds read low 0.983 | locus YLL026W, active compounds read low 0.982 | locus YLL041C, strain sdh2, active compounds read low 0.985 | locus YLR027C, strain aat2, active compounds read low 0.993 | locus YLR039C, strain RIC1, active compounds read low 1.02 | locus YLR058C, strain SHM2, active compounds read low 1 | locus YLR102C, strain apc9, active compounds read low 1 | locus YLR113W, strain HOG1, active compounds read low 0.966 | locus YLR221C, strain rsa3, active compounds read low 1.01 | locus YLR258W, strain gsy2, active compounds read low 0.967 | locus YLR262C, strain YPT6 (second series), active compounds read low 0.98 | locus YLR262C, strain YPT6, active compounds read low 1.01 | locus YLR268W, strain sec22, active compounds read low 1.01 | locus YLR320W, strain mms22, active compounds read low 0.988 | locus YLR330W, strain CHS5, active compounds read low 1 | locus YLR342W, strain FKS1 (second series), active compounds read low 1.02 | locus YLR342W, strain FKS1, active compounds read low 0.978 | locus YLR357W, strain rsc2, active compounds read low 1 | locus YLR370C, strain arc18, active compounds read low 0.995 | locus YLR371W, strain rom2, active compounds read low 1.04 | locus YLR384C, strain iki3, active compounds read low 0.978 | locus YLR418C, strain cdc73, active compounds read low 0.968 | locus YML016C, strain PPZ1, active compounds read low 1 | locus YML032C, strain rad52, active compounds read low 0.987 | locus YML120C, strain ndi1, active compounds read low 1.03 | locus YML124C, strain tub3, active compounds read low 0.993 | locus YMR058W, strain fet3, active compounds read low 1.01 | locus YMR078C, strain ctf18, active compounds read low 1.02 | locus YMR125W, strain sto1, active compounds read low 0.95 | locus YMR129W, active compounds read low 0.979 | locus YMR205C, strain PFK2, active compounds read low 0.933 | locus YMR223W, strain ubp8, active compounds read low 1 | locus YMR231W, strain pep5, active compounds read low 0.977 | locus YMR263W, strain SAP30, active compounds read low 1.01 | locus YMR307W, strain GAS1, active compounds read low 1.01 | locus YNL067W, strain RPL9B, active compounds read low 1 | locus YNL071W, strain lat1, active compounds read low 0.994 | locus YNL153C, strain GIM3, active compounds read low 1.01 | locus YNL183C, strain NPR1, active compounds read low 0.961 | locus YNL209W, strain ssb2, active compounds read low 0.984 | locus YNL233W, strain BNI4, active compounds read low 1.02 | locus YNL248C, strain rpa49, active compounds read low 1.03 | locus YNL250W, strain rad50, active compounds read low 1.01 | locus YNL271C, strain bni1, active compounds read low 0.988 | locus YNL298W, strain CLA4, active compounds read low 0.965 | locus YNL307C, strain MCK1, active compounds read low 1 | locus YNL322C, strain KRE1 (second series), active compounds read low 0.994 | locus YNL322C, strain KRE1, active compounds read low 1 | locus YNR049C, strain mso1, active compounds read low 0.988 | locus YNR052C, strain pop2, active compounds read low 1.02 | locus YOL012C, strain htz1 0.962 | locus YOL147C, strain pex11, active compounds read low 0.997 | locus YOR001W, strain rrp6, active compounds read low 1.02 | locus YOR061W, strain CKA2, active compounds read low 1.01 | locus YOR069W, strain VPS5, active compounds read low 1 | locus YOR070C, strain gyp1, active compounds read low 0.988 | locus YOR080W, strain dia2, active compounds read low 0.985 | locus YOR083W, strain WHI5, active compounds read low 1.01 | locus YOR106W, strain vam3, active compounds read low 1.01 | locus YOR136W, strain idh2, active compounds read low 1.01 | locus YOR144C, strain elg1, active compounds read low 0.985 | locus YOR184W, strain ser1, active compounds read low 0.999 | locus YOR231W, strain MKK1, active compounds read low 0.972 | locus YOR265W, strain rbl2, active compounds read low 0.996 | locus YOR270C, strain vph1, active compounds read low 1.09 | locus YOR290C, strain snf2, active compounds read low 1 | locus YOR316C, strain cot1, active compounds read low 0.995 | locus YPL051W, strain arl3, active compounds read low 1.01 | locus YPL055C, strain LGE1, active compounds read low 1.01 | locus YPL078C, strain atp4, active compounds read low 1.02 | locus YPL106C, strain sse1, active compounds read low 0.966 | locus YPL240C, strain hsp82, active compounds read low 0.98 | locus YPL256C, strain CLN2, active compounds read low 1.02 | locus YPR119W, strain clb2, active compounds read low 0.997 | locus YPR141C, strain kar3, active compounds read low 1 | locus YPR163C, strain tif3, active compounds read low 1 | locus YPR167C, strain met16, active compounds read low 0.984 | strain wtn01, active compounds read low 1.01
